Bioassay records deposited in PubChem BioAssay by National Center for Advancing Translational Sciences (NCATS).
In the library only some 14% were active in any assay of this set; here they are far more common.
HSD17B inh: blocks hydroxysteroid 17-beta dehydrogenase activity | recombinant HSD17B10, NADH fluorescence kinetic | Potency, µM (series often up to 57.1 µM), for inactives: at the highest dose activity change, negative = inhibition, usual class: inhibitors | 7.6% of 75,000 active;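 note: the protocol describes HADH2 (HSD17B10) and not the HSD17B4 of the title; potency is the fitted concentration of half-maximal effect; % is set by controls: 0 for no effect and ±100 for the full control effect; nearly all actives have a fitted effect of over 70% in size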
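His-tagged E. coli-expressed HADH2 at 20 nM in 100 mM Tris-HCl pH 9.0 with 0.01 % Tween-20, preincubated 15 min with compound at room temperature. Reaction with 1 mM NAD+ and 90 uM beta-hydroxybutyryl coenzyme A; NADH fluorescence (360/450 nm) read kinetically over 4 min, last minus first point.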
4-MU autofl: compound fluoresces in the 4-MU spectral region | compound autofluorescence, 340/450 nm, 4-MU equivalents; stronger effect = higher value | max dye-equivalent concentration, M | 11% of 59,000 active | AID 589; in the data active = max dye-equivalent concentration above about 10 nM; inconclusive = mostly about 1.1 nM to 9.6 nM
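Intrinsic fluorescence at 340/450 nm (ex/em) was read after 15 min at room temperature in pH 8.0, 100 mM Tris. Each compound concentration expressed as 4-MU-equivalent concentration from a six-point 4-MU standard series on each plate.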
AID923: qHTS Assay for Allosteric/Competitive Inhibitors of Caspase-1: Spectroscopic Profiling in AFC Spectral Region. Potency, µM (series often up to 57.5 µM), for the others: at the highest dose fluorescence increase, actives largely listed as activators. 1.1% of 75,000 active. AID 923, 2007. compound fluorescence, AFC spectral region (405/520 nm); note: potency is the fitted concentration of half-maximal effect; 0% is about no effect
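Titrations up to 57 uM read every 20 sec for 3 min (405/520 nm) with 50 nM caspase 1 and 5 uM Ac-WEHD-AFC, pH 7.5 HEPES buffer. Fluorescence-vs-time intercept gave baseline, scaled against on-plate AFC standard.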
A350 fluor: A350 region autofluorescence | Compound autofluorescence, 340/450 nm, Alexa 350 dye-equivalents; stronger effect = higher value | max dye-equivalent concentration, M | 11% of 59,000 active; in the data active = max dye-equivalent concentration above about 10 nM; inconclusive = mostly about 1.1 nM to 9.6 nM
CRE Fsk mod: CRE-bla signaling modulation under forskolin stimulation. 2.5% of 71,000 active. CHO CRE-bla reporter (cAMP response element driving beta-lactamase), forskolin EC10, beta-lactamase ratio. Potency, µM (top dose mostly 38.2 µM), without a hit: top-dose activity change, negative = inhibition, actives largely listed as activators; active = well fitted activation curve with a large enough effect in the signal ratio, with a control signal flat, not every such curve was filed as active; inconclusive = small, poorly fitted or top-dose-only effect, or effect the other way, or a change in a side signal; the % refers to the signal ratio; note: potency is the fitted concentration of half-maximal effect; % of control where 0% means no effect
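Modulation of forskolin signalling: compounds in titration series added with EC10 NKH 477 to CHO cells carrying a CRE-driven beta-lactamase reporter, 3 h, 37C. CCF4 FRET ratio (460/530 nm, ex 405 nm) gives %activity and AC50.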
HADH2 inh: HADH2 (human) dehydrogenase inhibition | recombinant HADH2, NADH fluorescence, beta-hydroxybutyryl-CoA | Potency, µM (doses to about 57.1 µM), for inactives: at the top dose activity change, negative = inhibition, hits mostly inhibitors | 3.4% of 73,000 active; note: potency is the fitted concentration of half-maximal effect; % is set by controls: 0 for no effect and ±100 for the full control effect; nearly all actives have a fitted effect of over 60% in size
Target sequence (Q99714 whole entry, looked up, one chain of several): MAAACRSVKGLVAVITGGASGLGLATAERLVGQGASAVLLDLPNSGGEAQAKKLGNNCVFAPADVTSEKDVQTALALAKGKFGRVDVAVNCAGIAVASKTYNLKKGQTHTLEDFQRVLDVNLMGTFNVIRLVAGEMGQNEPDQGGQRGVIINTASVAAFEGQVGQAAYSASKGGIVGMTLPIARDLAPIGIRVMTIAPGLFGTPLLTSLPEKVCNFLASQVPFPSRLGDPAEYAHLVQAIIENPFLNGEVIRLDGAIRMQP
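His-tagged recombinant enzyme from E. coli, 20 nM, preincubated 15 min RT with compound; reaction started with 1 mM NAD+ and 90 uM beta-hydroxybutyryl-CoA in 100 mM Tris-HCl pH 9.0. NADH fluorescence (ex 360/em 450) read over 4 min; last-minus-first difference.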
The depositor's hits bear a star; i = inactive; ? = inconclusive; · = no result shown; [ ] = another dose, or the depositor's remark. Unless noted, calls come from the whole dose curve; as a rule, active = well fitted curve in the direction sought with a large enough effect; inconclusive = small, poorly fitted or top-dose-only effect, or another doubt; inactive = no such curve, though single readings can be large; an effect the other way counts as inactive or inconclusive.

SMILES	HSD17B inh	4-MU autofl	AID923	A350 fluor	CRE Fsk mod	HADH2 inh
O=C1c2ccccc2C(=O)N1CCCCSc1nnc2ccccn12	87.0%	8.77e-08M*	1.1%	8.36e-08M*	12.5%	10.5%
COc1cc(C2c3c(oc4ccccc4c3=O)C(=O)N2CCN2CCOCC2)cc(OC)c1OC (configuration not stated)	-0.8%	i	-2.7%	i	4.7%	-0.4%
COc1ccc(CN(Cc2cc3cc(C)ccc3[nH]c2=O)C(=O)N(C)C)cc1	?	?	0.3%	?	7.1%	6.0%
CCOc1cc(C(=O)N(C)Cc2cc3cc(OC)ccc3[nH]c2=O)cc(OCC)c1OCC	31.6µM*	1.45e-07M*	-0.4%	1.94e-07M*	5.2%	8.6%
CCn1c(SCc2ccc(C#N)cc2)nnc1-c1ccc(S(=O)(=O)N2CCCCC2)cc1	25.1µM*	5.7e-07M*	2.3%	4.26e-07M*	-3.7%	-9.0%
CC(C)CCC[C@@H](C)[C@@H]1CC[C@@H]2[C@H]3CC[C@H]4C[C@@H](N)CC[C@@]4(C)[C@@H]3CC[C@]21C	0.9%[11.4 µM]	i	-0.2%[11.5 µM]	i	4.0%[7.6 µM]	6.6%[11.4 µM]
O=C(Cn1c(-c2ccco2)nc2ccccc21)N1CCCCC1	25.1µM*	i	-0.4%	i	-0.7%	?
Cc1ccc2nc(NCc3ccco3)c(C=NCc3ccco3)c(=O)n2c1	?	·	17.4%	·	10µM*	-8.6%
O=c1[nH]c(CN2CCN(Cc3ccccc3)CC2)nc2sc3c(c12)CCC3	?	1.55e-08M*	3.4%	1.35e-08M*	?	17.1%
C=CCn1c(Cc2cccs2)nnc1SCC(=O)c1cccc(Br)c1	?	i	-0.9%	?	-6.6%	?
COc1ccc(CN2CCC(C(=O)N3CCN(c4ccccc4F)CC3)CC2)cc1OC	-1.6%	·	0.4%	·	-1.0%	4.1%
Cc1nnc(SCC(=O)c2ccc(S(=O)(=O)N3CCOCC3)cc2)n1-c1ccccc1	-12.3%	i	0.0%	i	3.1%	-15.6%
Cc1cc(C)n2c(SC/C(O)=C(\C#N)c3nc4ccccc4[nH]3)nnc2n1	25.1µM*	i	1.6%	i	15.8%	?
CCc1nnc2sc(-c3ccc(NC(=O)c4ccco4)cc3)nn12	-4.2%	3.83e-08M*	0.0%	4.45e-08M*	10.2%	-0.9%
Oc1ccc(Nc2nc(N3CCCC3)c3ccccc3n2)cc1	?	i	-0.5%	i	?	-19.4%
OC[C@@H]1O[C@@H](n2cnc3c(SCc4ccccc4)ncnc32)[C@@H](O)[C@H]1O	5.0%[11.4 µM]	i	-0.1%[11.5 µM]	i	1.1%[7.6 µM]	21.1%[11.4 µM]
COC(=O)[C@@H]1C[C@H]1[C@@H](NC(=O)c1cc(C)nn1C)c1ccccc1	-9.2%	·	-1.6%	·	-0.7%	4.5%
O=C1c2ccccc2NC(c2ccccn2)N1c1ccc(Cl)cc1 (configuration not stated)	25.1µM*	4.94e-07M*	18.3%	4.51e-07M*	-4.3%	?
Cc1cccc(C2Nc3ccccc3C(=O)N2c2ccccc2)n1 (configuration not stated)	31.6µM*	·	19.6%	·	-3.0%	15.8µM*
COc1cccc(-c2nnc3sc(-c4ccco4)nn23)c1	·	i	·	i	·	·
Cc1ccc(CC(NC(=O)c2ccccc2)C(=O)N2CCCC2C(=O)O)cc1 (configuration not stated)	-7.0%	i	0.3%	i	-0.4%	-15.4%
